{"source": "PubChem BioAssay AID1508600", "about": "(Functional Genomics Laboratory (NCATS/FGL), 2020)", "note": "About 3,700 (7%) of roughly 53,000 sequences were called active. Only a selection was taken, and actives are over-represented in it overall. Values without a mark were called inactive.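 How the source made its calls: active means gene knockdowns whose robust z-score for IL-1 alpha signal is at least 2 or at most -2, so actives lie on both sides; inactive means the rest.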", "data": [{"experiment": "Components of the Cytosolic LPS Sensing Pathway: Gene Identification via Genome-wide siRNA Screen", "conditions": "RAW264.7 macrophages, IL-1a HTRF, actives lie on both sides, screened at 100 nM (by protocol), cells primed 5 h with Pam3CSK4 first", "source_text": "Non-canonical inflammasome activation by cytosolic LPS is a critical component of the host response to Gram-negative bacterial infection, however we lack a comprehensive understanding of the cellular processes that control this pathway. Here we describe a genome-wide siRNA screen to identify genes regulating the mouse macrophage IL-1 alpha response to cytosolic LPS.\nRAW264.7 cells were maintained in complete DMEM media, comprising DMEM with 4.5 g/L glucose, 10% FBS (Gemini Bio-Products, West Sacramento, CA), 2 mM Glutamine (Lonza) and 20 mM HEPES (Lonza), hereafter complete DMEM.\nThe RNAi screen was conducted in 384-well format using the Ambion Silencer Mouse Genome siRNA Library (#4391425), which consists of three unique, nonoverlapping, nonpooled siRNAs for each of 17,000 gene targets. siRNA reagents ([…]) were stamped into 384-well white flat-bottom microplates (Corning, 3570) using a Velocity11 VPrep liquid handling system (Agilent) integrated into a BioCel robotic platform (Agilent) in columns 1-22, leaving columns 23-24 empty for negative (Ambion, Negative control #1) and positive (mouse Casp4) controls, respectively. The median value of each plate's negative control column was used to normalize sample wells, and the positive control was used to assess transfection efficiency and assay performance.\nLipofectamine RNAiMAX Transfection Reagent ([…]; Invitrogen) was added in […] serum-free, antibiotic-free media to plate wells using a Thermo Scientific Matrix WellMate and Microplate Stacker. Plates were incubated for 45 min at room temperature to allow for the sufficient formation of siRNA-lipid complexes. Cells were seeded at a density of 1x10^4 cells per well in 20 microL media containing 20% (vol/vol) FBS without antibiotics. The final concentration of siRNA in each well was 100 nM. Cells were cultured for 48h at 37 degrees C in 5% CO2 before addition of […] of TLR ligand Pam3CSK4 for 5 hours. The medium was then removed, replaced with […] growth media and cell were transfected with […] of LipidA and TransIT-TKO (Mirus) for 24 hour. At the end of the LipidA treatment, […] of supernatant was transferred to a 384 Greiner Bio-one non-binding low volume plate and […] of IL-1a HTRF reagent (Cisbio, 62MIL1APEH) was added and incubated at room temperature overnight. The plates were read on an EnVision plate reader (PerkinElmer). Cell viability was measured by adding 20ul Cell Titer Glo to the original plate and running a luminescence read on the EnVision. The quantified IL-1a signal for each siRNA gene-targeted well was divided by the median of the negative control wells and multiplied by 100 to achieve a negative control normalized value for each well/siRNA. This normalized value was then used to generate a robust z-score by first taking the log of each value and then by subtracting the median and dividing by the […].", "values": [{"sequence": "GCUCUUCAUAACUCUUGCUTT against Olfr1392", "z-score": -0.288}, {"sequence": "GGCAUAAGAAAAUGGACCCTT against Fhit", "z-score": "2.04 (active)"}, {"sequence": "CGGAUUCAGUAUUAGCAAUTT against Ogt", "z-score": "-2.4 (active)"}, {"sequence": "GGCAGAUCUAUUUAUGGUATT against Ccer1", "z-score": 0.229}, {"sequence": "GCCAAUGAGAGUAGGAAAGTT against Elovl3", "z-score": 1.43}, {"sequence": "GCAUUUAGAAGAAUCCGCCTT against Hao2", "z-score": "2.01 (active)"}, {"sequence": "GCCAAUGAACCGAUCUCUGTT against Ep400", "z-score": "-2.13 (active)"}, {"sequence": "GCUGUUUUAGUAGAGGUAATT against Tsfm", "z-score": -0.708}, {"sequence": "GGUCAAUAUCCUCGGACAUTT against Hsd17b13", "z-score": -0.386}, {"sequence": "CCUAAAUUUGAGGUAACCUTT against Zbtb21", "z-score": 0.571}, {"sequence": "GCCGGCAGUAAAGAUUCAUTT against Cog2", "z-score": 0.938}, {"sequence": "GCCUCAUUAUAAAUCACACTT against Bclaf3", "z-score": 0.752}, {"sequence": "GGACCAUGAGACGAUGGGATT against Dysf", "z-score": 0.167}, {"sequence": "GGACUUAUCACUAUUUGCATT against Dlgap3", "z-score": 0.782}, {"sequence": "CCCUUGUCCAGUGUGAGUUTT against Tmem184b", "z-score": 1.07}, {"sequence": "GGUGGGAAGAGGAAUACACTT against Iffo1", "z-score": "4.73 (active)"}, {"sequence": "GGACAUAGUCUGAGGCAAGTT against Ost4", "z-score": -1.34}, {"sequence": "GCUAACAACGUGUGCUUCUTT against Fam20a", "z-score": -0.174}, {"sequence": "GCAACCUCUCCUCUCUAGATT against Olfr15", "z-score": -1.11}, {"sequence": "GGUUUCCUUUGUCUGUUUUTT against 9530091C08Rik", "z-score": -0.509}, {"sequence": "CCAAUGAUGGAGCUGAAGCTT against Ranbp1", "z-score": "-2.72 (active)"}, {"sequence": "GCCAGUUUGUGUGCAAAAATT against Lrp1", "z-score": -0.551}, {"sequence": "GGUUUUUAACCAAACAUGATT against Actr3", "z-score": -0.784}, {"sequence": "GGAUAACUACAGGAAUAAGTT against Spam1", "z-score": -0.701}, {"sequence": "GGCAGUUUUGCAUGUGUGATT against Zfp654", "z-score": "-2.23 (active)"}, {"sequence": "GCCAGGAUCCAUCAAUUCCTT against Olfr376", "z-score": -1.84}, {"sequence": "CCUGGGUUGGAUAAAACUUTT against 6030458C11Rik", "z-score": -0.0611}, {"sequence": "GGACAGUUAAUGUUUCUGUTT against Clptm1l", "z-score": 0.254}, {"sequence": "GGAUUCUUCAUUUCUAGUGTT against C1qtnf6", "z-score": 0.231}, {"sequence": "GGAGUUUUGGGUGAUGAUATT against Olfr974", "z-score": "-2.41 (active)"}, {"sequence": "CUUAGACCCAAUUCAAUUCTT against Zfp667", "z-score": -0.0845}, {"sequence": "GGAGAUACAGGAUAUUAUUTT against Nme5", "z-score": -0.0528}, {"sequence": "GCUUCGGCCUCAGUAUUCATT against Pigb", "z-score": 0.0355}, {"sequence": "GCAUGUUCGCACGUGUCAATT against 5330439B14Rik", "z-score": -1.05}, {"sequence": "GGACAUUCUUUAAGAAGAUTT against Tjp3", "z-score": -0.584}, {"sequence": "GCCAUCAUCUUUGUUUAGUTT against Gm4952", "z-score": -0.684}, {"sequence": "GGAGUUCAUUCUGGAUAUCTT against Matn2", "z-score": 1.24}, {"sequence": "GGAAACGAUAGCCAAUAUUTT against Scp2d1", "z-score": -1.08}, {"sequence": "GGAGGAAAGUUGUAUUUGATT against Nudt7", "z-score": 0.148}, {"sequence": "GGGAUUAUAGGGCGCAUUGTT against Olfr685", "z-score": -1.01}, {"sequence": "GGGAAAUGGAAAGCAUUCUTT against Olfr374", "z-score": 1.41}, {"sequence": "GGCUGGUAAUUCACUUAAUTT against Kcnk2", "z-score": "-2.54 (active)"}, {"sequence": "GGACACACUCUACUUCCCATT against Mrgprg", "z-score": -0.196}, {"sequence": "GGGACUGAGGACUACAUUCTT against Eif1b", "z-score": -1.17}, {"sequence": "CCCUCACAGUAACCUGUCGTT against Espl1", "z-score": "-2.56 (active)"}, {"sequence": "GGUGGUGAUUCACCUCCAATT against Tnfrsf12a", "z-score": "-2.23 (active)"}, {"sequence": "CCUUUCCAAACACCUAUAATT against Sox6", "z-score": -1.2}, {"sequence": "GGUUUAUAUCCGUACACCUTT against Sp2", "z-score": 1.97}, {"sequence": "GGUAUUUAAUGGAAGCCUGTT against Acp7", "z-score": -0.537}, {"sequence": "CGGCAAUUUGAGUUGAAAATT against Ppp1r2-ps9", "z-score": -0.571}, {"sequence": "GGAAAUUACCUUGAUGAUGTT against Anxa4", "z-score": -1.59}, {"sequence": "GGUUCUGAAAGAGUGUUAGTT against Htatsf1", "z-score": -1.58}, {"sequence": "GGUUCACCUGGAUUCUGCATT against Clasrp", "z-score": "-2.1 (active)"}, {"sequence": "GCUCCUGGGAUACGUAUUATT against Abhd16a", "z-score": "-2 (active)"}]}]}
